Screens as filed in PubChem BioAssay.
Rows were chosen to be rich in hits. Some 3.9% of all compounds tested hit in one or more screens of this group.
p53null 39C kill: qHTS Screen for Compounds that Selectively Target Cancer Cells with p53 Mutations: Cytotoxicity of p53 Null Cells at the Nonpermissive Temperature; H1299 p53-null (neo) cells, 39C, ATPlite viability, 24 h; Potency, µM (series often up to 46.1 µM), actives largely listed as cytotoxic; 55,000 compounds, 0.97% hits; AID 904, 2007; also: nearly all actives have a fitted effect of over 50% in size
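Temperature-shift cytotoxicity format: compound titrations on p53-null or A138V-expressing H1299 cells held 24 hr at 39C, cell ATP then measured, AC50 from Hill model.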
FH mod: Identification of activators of human fumarate hydratase by quantitative high-throughput screening. Potency, µM (doses to about 79.9 µM), actives largely listed as inhibitors. 54,000 compounds, 0.22% hits. FH coupled MDH/diaphorase resazurin fluorescence, 15 min. AID 1347055, 2019; also: the screen sought activators but most active calls are inhibition curves; nearly all actives have a fitted effect of over 45% in size
GALC G270D up: A Novel Cell-Based Assay to Identify Small Molecules for B -Galactocerebrosidase. 145M-Twi-hGALC-G270D cells (Twitcher mouse brain line with human GALC G270D), HMU-beta-Gal fluorescence, 48 h. Potency, µM (series often up to 57.5 µM), actives largely listed as activators. 45,000 compounds, 0.1% hits. AID 1159614, 2016; also: nearly all actives have a fitted effect of over 65% in size
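Brain-derived Twitcher mouse 145M-Twi cells stably expressing human GALC-G270D or wild-type GALC, treated live, then residual GALC activity read by fluorescence of HMU-b-Gal substrate (0.1 mM final) in citrate-phosphate buffer pH 5.2 with sodium taurocholate. Signal increase indicates enhancement.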
GPR32 ag: qHTS for Agonists of Human Resolvin D1 Receptor DRV1. Probable G-protein coupled receptor 32 (Homo sapiens), O75388. 48,000 compounds, 2.5% hits. AID 1346428, 2018. CHO-K1 GPR32 beta-arrestin PathHunter luminescence, 90 min; zero percent set by DMSO-only wells. activation, % at 76.9 µM;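 active = activation of at least 60% and not above a set upper limit, about 1 call in 100 departs from these limits; inconclusive = activation of 40% to 60%, or above that upper limit; inactive = activation under 40%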
Target sequence (O75388 whole entry, looked up): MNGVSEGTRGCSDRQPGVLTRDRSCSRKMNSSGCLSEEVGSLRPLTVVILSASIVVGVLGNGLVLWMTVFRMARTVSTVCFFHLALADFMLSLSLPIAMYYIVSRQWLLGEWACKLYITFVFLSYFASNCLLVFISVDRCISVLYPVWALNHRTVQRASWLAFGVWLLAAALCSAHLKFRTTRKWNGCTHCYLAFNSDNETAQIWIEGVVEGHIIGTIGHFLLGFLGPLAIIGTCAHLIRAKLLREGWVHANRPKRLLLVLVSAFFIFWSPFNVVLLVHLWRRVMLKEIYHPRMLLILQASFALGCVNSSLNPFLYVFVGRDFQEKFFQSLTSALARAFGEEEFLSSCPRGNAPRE
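Cells are plated overnight, treated with compounds in DMSO for 90 minutes at 37 °C, and developed with PathHunter detection reagent for 1 hour before luminescence is read; signal reflects beta-arrestin binding to GPR32 in engineered CHO-K1 cells.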
NTMT1 inh: Primary qHTS for Inhibitors of N-terminal methyltransferase 1 (NTMT1): MTaseGlo Assay; N-terminal Xaa-Pro-Lys N-methyltransferase 1 (Homo sapiens), Q9BV86; NTMT1 MTase-Glo SAH luminescence, purified enzyme; Potency, µM (series often up to 114 µM), usual class: inhibitors; 59,000 compounds, 2.5% hits; AID 1645870, 2021; also: nearly all actives have a fitted effect of over 65% in size
Target sequence (Q9BV86 whole entry, looked up): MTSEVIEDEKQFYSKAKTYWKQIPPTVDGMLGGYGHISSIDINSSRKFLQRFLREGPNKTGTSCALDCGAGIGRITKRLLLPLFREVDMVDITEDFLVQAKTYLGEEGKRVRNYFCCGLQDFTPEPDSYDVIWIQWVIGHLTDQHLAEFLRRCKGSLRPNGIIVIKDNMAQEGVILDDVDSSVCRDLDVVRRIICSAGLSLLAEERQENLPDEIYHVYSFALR
p53null 32C tox: qHTS Screen for Compounds that Selectively Target Cancer Cells with p53 Mutations: Cytotoxicity of p53 Null Cells at the Permissive Temperature | 55,000 compounds, 0.62% hits | AID 903, 2007 | H1299-neo p53 null cells, ATP luminescence, 24 h, 32C | Potency, µM (top dose mostly 46.1 µM), usual class: cytotoxic; also: nearly all actives have a fitted effect of over 55% in size
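H1299-neo, 600 cells/well; overnight 37C; cpd up to 46 uM, 24 h at 32C; ATPlite luminescence after 20 min RT; normalized to DMSO (0%) and tamoxifen 100 uM (100% kill); Hill-fit AC50.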
A number is an active result; – = inactive; ? = inconclusive; · = no result shown; ! = not active in a repeat; [ ] = another dose, or the depositor's remark. Unless noted, calls follow the shape of the dose curve; as a rule, active = well fitted curve in the direction sought with a large enough effect; inconclusive = small, poorly fitted or top-dose-only effect, or another doubt; inactive = no such curve, though single readings can be large; an effect the other way counts as inactive or inconclusive.

SMILES	p53null 39C kill	FH mod	GALC G270D up	GPR32 ag	NTMT1 inh	p53null 32C tox
CCOC(=O)C1CCN(C(=O)c2ccc3c(c2)sc2nc(-c4ccc(OC)cc4)cn23)CC1	–	–	–	–	89µM	–
Cc1ccc(NC(=O)CSc2nc3ccc(NC(=O)CCc4ccccc4)cc3s2)cc1	–	–	–	65.9	–	–
Cc1cc(NS(=O)(=O)c2ccc(C(=O)NCc3ccc(Cl)c(Cl)c3)cc2)no1	·	·	·	·	–	·
Cc1ccc(Cn2ccn(CC(=O)Nc3c(C)cc(C)cc3C)c(=O)c2=O)cc1	–	–	–	–	50.1µM	–
C=C1[C@H]2[C@H](O[C@@H]3O[C@H](COC(=O)/C=C/c4cc(OC)c(O)c(OC)c4)[C@@H](O)[C@H](O)[C@H]3O)OC=C(C(=O)O)[C@H]2C[C@@H]1O	·	–	·	·	–[12.6 µM]	·
CC(C)CC1(C(=O)OCc2ccc(O[C@@H]3O[C@H](CO)[C@@H](O)[C@H](O)[C@H]3O)cc2)CC(=O)OC(C(=O)O)CC(=O)OCC2OC(O1)C(OC(=O)/C=C/c1ccc(O)cc1)C(O)C2O (stereo partly drawn)	·	–	·	·	–[12.6 µM]	·
CCCCOc1cccc(C(=O)N(Cc2ccc(C)o2)c2ccccn2)c1	–	–	–	–	–	–
Cc1nc(NC(=O)N2CCCC2C(N)=O)sc1-c1ccnc(C(C)(C)C(F)(F)F)c1 (stereo not drawn)	·	–	·	·	45µM	·
Clc1cccc(-c2noc3ncnc(NC4CCCCC4)c23)c1	–	–	–	91	–	–
CCOC(=O)CSc1nc2ccc(NC(=O)c3ccccc3)cc2s1	–	?	–	82.0	–	?
COc1cccc(NCCC2(c3ccccc3)CC(C)(C)OC(C)(C)C2)c1	·	–	·	·	–	·
COc1cc(S(=O)(=O)NCCc2c(C)[nH]c3ccccc23)c(C)cc1C	–	–	–	78	–	–
Fc1ccc(-n2ncc3c(NCCCN4CCOCC4)ncnc32)cc1	–	–	–	–	–	–
CC/C(=C(\c1ccccc1)c1ccc(OCCN(C)C)cc1)c1ccccc1	·	?	–	–	?	·
CSc1cccc(NC(=O)c2ccc3c(c2)CCCN3S(C)(=O)=O)c1	?	–	–	–	–	12.6µM
CCOC(=O)c1nnn(-c2ccc(OC)cc2)c1N	–	·	·	·	·	–
Cc1ccc(C(=O)Nc2ccccc2)cc1S(=O)(=O)Nc1ccccc1	–	–	–	94.8	–	–
CCc1ccc(NC(=O)c2ccc(Cn3nc(N4CCN(c5ccccc5)CC4)ccc3=O)o2)cc1	–	–	–	–	?	–
Cc1ccc2oc(-c3cc(NC(=O)Cc4ccccc4)ccc3Cl)nc2c1	–	·	·	64.3	·	–
CC(C)c1ccccc1-c1ncc(F)c(NCc2ccc(-c3cccnc3)cc2)n1	·	·	·	·	–	·
COc1ccc(C(=O)Nc2cccc(OCc3cc(=O)n4c5c(sc4n3)CCCC5)c2)cc1OC	–	–	–	63.4	–	?
COc1cc(NC(=O)c2nc3ccccc3n(C)c2=O)cc(OC)c1OC	?	–	–	–	–	–
Cc1cccc(-n2cnc3cc(C(=O)NC(C)(C)C)ccc32)c1	·	·	·	·	–	·
O=C(O)c1cc(-c2ccc(C(F)(F)F)cc2)nc2n[nH]c(-c3ccccc3)c12	16µM	–	–	–	–	?
Cc1ccc(-c2cnn(CC(=O)NCCc3ccccc3)c(=O)c2)cc1	·	·	·	·	–	·
SMILES	p53null 39C kill	FH mod	GALC G270D up	GPR32 ag	NTMT1 inh	p53null 32C tox
CCc1ccc(-c2cc3c(N4CCN(c5ccccc5)CC4)nccn3n2)cc1	–	–	–	–	79µM	–
COc1cccc(CNC(=O)Cn2nc(-c3ccc(C)cc3)ccc2=O)c1	–	–	–	–	–	–
COc1ccc(C(=O)O[C@H]2CC(C)=CC[C@@]3(C)[C@@H](OC(C)=O)C[C@@](O)(C(C)C)[C@H]23)cc1	·	–	·	·	–	·
COc1ccc(C(=O)Nc2ccc(-c3nc4ccccc4[nH]3)cc2)cc1Br	·	·	·	·	–	·
c1cncc(-c2ccc(CNc3nc(-n4ccnc4)nc4ccccc34)cc2)c1	·	·	·	·	–	·
COc1cccc(NC(=O)C2CCN(c3nn4cc(-c5ccc(F)cc5)nc4s3)CC2)c1	–	–	–	–	–	–
Cc1ccc(-c2ccc(=O)n(CC(=O)N(C)C(C)c3cccs3)n2)cc1 (stereo not drawn)	·	·	·	·	–	·
CC(C)OCCCNc1ncnc2sc3c(c12)CCCC3	–	–	–	104.1	50.1µM	–
O=C(N/N=C/c1ccccc1O)c1ccncc1	·	–	–	96	–	·
CCN(C(=O)CSc1ncc(S(=O)(=O)c2ccc(C)c(Cl)c2)c(=O)[nH]1)c1cccc(C)c1	–	–	–	75	?	–
Cc1cccc(OCCCSc2nc(-c3ccc(C(C)(C)C)cc3)nc3cc(=O)[nH]n23)c1C	12.6µM	?	–	–	?	–
O=C(Nc1ccccc1)c1ccc(Cl)c(S(=O)(=O)Nc2ccccc2)c1	–	–	–	91.4	?	–
COc1cccc(CNc2ccc(S(=O)(=O)Nc3nccs3)cc2)c1OC	·	·	·	·	–	·
COc1ccc(C)cc1Nc1nc(N)c2cc(OC)c(OC)cc2n1	10µM	?	–	–	?	?
FC(F)(F)c1ccccc1-c1nc(NCc2ccc3c(c2)OCO3)c2ccccc2n1	·	·	·	·	–	·
O=[S+]([O-])(Nc1nccs1)c1ccc(NCc2cc(Cl)cc(Br)c2O)cc1	·	·	·	·	–	·
Oc1c(C(Nc2ccccn2)c2ccccc2F)ccc2cccnc12 (stereo not drawn)	4µM	–	–	–	–	?
C=CCN1C=CC(=C/C=C(/C#N)C(=O)OCC)C=C1	?	·	·	·	·	8.9µM
COc1ccc(CNC(=O)CSc2ncc(S(=O)(=O)c3ccc(Br)cc3)c(=O)[nH]2)cc1	–	–	–	–	–	–
COC(=O)c1cc(Cl)ccc1NC(=O)CSc1ncc(S(=O)(=O)c2ccc(Br)cc2)c(=O)[nH]1	–	?	–	100.2	79.4µM	–
COc1cccc(-n2cnc3cc(C(=O)N4CCCCC4)ccc32)c1	·	·	·	·	–	·
CCC(C)C1NC(=O)C2CCCN2C(=O)C(C(C)C)NC(=O)c2ccccc2NC(=O)C(Cc2ccc(O)cc2)NC(=O)C(C)NC(=O)C(C(C)O)NC1=O (stereo not drawn)	·	–	·	·	–[12.6 µM]	·
NC(=O)c1c(OCc2c(F)cc(Br)cc2F)nsc1NC(=O)NCCCCN1CCCC1	·	–	·	·	30µM!	·
